For 68 compounds, INHIBITION results are on record in ChEMBL document CHEMBL4513216, “Probing the Open Global Health Chemical Diversity Library for Multistage-Active Starting Points for Next-Generation Antimalarials” (ACS Infect Dis, 2020).

Out of some 69,000 compounds screened, about 8,600 (12%) showed an effect of 50% or more. The entries come from a sample that favours strong results as a whole.

This assay relates to Plasmodium berghei. Description: Screen against P. berghei liver stage (PbLuc), transformed with Luciferase, at 10uM. It counts as functional, HepG2. The note with it: tested at 10 uM.
`O=C(CCc1ccccc1)N1CCCCC1Cn1cccn1` (stereo not drawn): the INHIBITION was determined as 29.4%. The same measure for `Cc1ccc(CN2CCC3(C2)C(=O)N(CC2CC2)c2ccccc23)s1` (stereo not drawn): 55%; for `Cn1cc2ncn(CCC3CCN(Cc4ccccc4)C3)c(=O)c2n1` (stereo not drawn): 42.1%. The same measure for `Cc1csc(CNC(=O)N2CCCC(c3nncn3C)C2)n1` (stereo not drawn): -23.9%.

For the compound `CN(C)c1ccc(C(=O)N2CCC(c3cc4cnccc4[nH]3)CC2)cc1`, the INHIBITION came to 51.75%. The same measure for `Cc1nccn1-c1ccc(C(C)NCc2cccn2C)cc1` (stereo not drawn): 53.4%; for `CCn1c(CC2CCN(C(=O)C3CNCCO3)CC2)nn(C)c1=O` (stereo not drawn): 47.4%. With `CC(=O)N1CCc2nnc(C3CCCCN3CC3CCCCC3)n2CC1` (stereo not drawn) the figure was 42.4%; with `Cc1cnn(CC2CCCN2Cc2noc(C(C)C)n2)c1` (stereo not drawn), 25.6%; with `CN1CC(c2cc(O)nc(NCc3ccccc3Cl)n2)CC1=O` (stereo not drawn), 30.4%. For the compound `Cc1cnn(CC(C)NCc2ccc(OCc3nccn3C)cc2)c1` (stereo not drawn), the INHIBITION amounted to -34%. With `CCOc1cncc(N2CCCC2c2nnc3n2CCCCC3)n1` (stereo not drawn) the figure was 24.2%; with `CCc1nc(C(=O)N(C)CC(=O)N(C)C)nn1-c1ccccc1Cl`, 27.9%.

As to `O=C1CCCN1Cc1nnc2n1CCN(Cc1ccco1)CC2`, the INHIBITION is recorded as -8.23%. The same measure for `Cc1ccc(-n2nnc(C(=O)NC(C)C)c2C2CC2)cc1`: 15.5%; for `CC(=O)N1CC(=O)N(c2ccccc2)CC12CCN(Cc1cccs1)C2` (stereo not drawn): 6.38%; for `Cc1cnn(CC2CCCN2Cc2nnc(C3CC3)o2)c1` (stereo not drawn): 2.3%. `O=C1NCCCC12CCN(Cc1ccc(SC3CCCCC3)o1)C2` (stereo not drawn): the INHIBITION is 72.3%. For `CC(C(=O)N1CCCC1)n1nc(-c2cccs2)cc(N)c1=O` (stereo not drawn), the INHIBITION came to 11.8%. With `Cc1nnnn1-c1cc(NCc2cccc(C#N)c2)ccc1F` the figure was 31%. With `COCc1cccc(S(=O)(=O)NCc2cnn(C)c2C)c1` the figure was -25.8%; with `CC(C)N1CCCCC1c1cc(CO)[nH]n1` (stereo not drawn), -8.24%; with `CN(C)Cc1ccnc(C2CCCN2Cc2cc3ccccc3s2)n1` (stereo not drawn), 19.6%. Turning to `O=C(c1ccncc1)N1CCOC2(COCCN(c3cccnc3)C2)C1` (stereo not drawn), the INHIBITION is listed as 31.4%. As for `CC(C)(C)n1ncc2c1CCCC2NCc1cccc(C(N)=O)c1` (stereo not drawn), the INHIBITION is listed as -8.4%. The same measure for `CCO[C@@H]1CO[C@@]2(CCN(Cc3ccc4c(c3)OCO4)C2)C1`: 18.6%. The same measure for `CCN(CC)C1CCN(C(=O)NCc2cccc(NC(C)=O)c2)C1` (stereo not drawn): -4.15%; for `O=C(NCCN1CCCC1)C1(c2ccc(Cl)cc2)CCOCC1`: 33.85%.

For `Cc1nn(C)c(Cl)c1C1CCCN1Cc1ccccn1` (stereo not drawn), the INHIBITION is recorded as 8.64%. Turning to `CCc1noc(CNc2ccc(CC(=O)N3CCSCC3)cc2)n1`, the INHIBITION was 28.5%.

Consider `O=C(CCO)N1CCC2(CCc3ccc(-c4ccoc4)cc32)CC1`, for which the INHIBITION is 0.923%. Regarding `Cc1ncsc1CCN(C)C(=O)c1c(O)cccc1O`, the INHIBITION came to 25.1%. With `c1cncc(N2CCCn3nnc(COCC4CC4)c3C2)c1` the figure was 20.6%; with `CC(C)(NCCCOc1ccc(C#N)cc1)c1nccs1`, 53.8%.

`Fc1cnc(N2CCC3(CCCN(c4nncs4)C3)C2)nc1` (stereo not drawn): the INHIBITION came to 4.68%.

For `O=c1ccc(-c2cccs2)nn1CN1CCOCC1`, the INHIBITION is listed as -1.33%. As for `Cc1ccc(CN2CCC3(CCCC(=O)N3)CC2)s1`, the INHIBITION is -24.5%.

As to `COc1nccnc1-c1cc(NC2CCCC2)nc2[nH]ccc12`, the INHIBITION was found to be 60%.

For `CC1c2ncc(CNC(=O)C3CC3)n2CCN1Cc1cnn(C)c1` (stereo not drawn), the INHIBITION is given as -8.94%. With `CCC(CC)C(=O)NCc1cn2cc(Br)ccc2n1` the figure was 50%; with `CCOCCCNc1ncc(-c2cccc(F)c2)c(-c2nccn2C)n1`, 8.12%; with `CNS(=O)(=O)CCCN1CCN(C(C#N)c2ccccc2)CC1` (stereo not drawn), 47.3%. On to `CCNc1nc2c(s1)C(=O)CN(C(=O)NCCc1ccccc1)C2`, for which the INHIBITION was found to be 24.4%. With `CCOCCN1CCN(Cc2cccc(C(=O)N(C)C)c2)CC1C` (stereo not drawn) the figure was -9.37%; with `CCc1cc(CNC(=O)NCc2ccc(N3CCCCC3)cc2)on1`, 51.1%. The same measure for `CC(Cn1cccn1)n1cnc2cccc(Cl)c2c1=O` (stereo not drawn): 36.6%; for `CCOCC(=O)N1C[C@@H]2CC[C@H]1CN(C(=O)c1ccncc1)C2`: -30.7%; for `CCc1nc(CN(C)C2CCN(CC(=O)N(C)C)C2)no1` (stereo not drawn): 24%. Take `Cc1ccc(CNc2ccccc2SCCC(N)=O)s1`: the INHIBITION worked out at 39.7%.

On to `COc1c(C2CCCN2C(=O)c2ccc3[nH]cnc3c2)c(C)nn1C` (stereo not drawn), for which the INHIBITION is on record as -2.19%. With `COc1ccccc1CNc1ncnc2c1NC(=O)CN2` the figure was -79.3%; with `N#Cc1cc2c(nc1SCc1cc(O)nc(O)n1)CCCC2`, 32.3%.

`Cn1cnc2c1CCN(CCS(=O)(=O)c1ccc(Cl)cc1)C2`: the INHIBITION was 52.3%. The same measure for `CCNC(=O)CN1CCC(OCC2CCCO2)CC1` (stereo not drawn): 68.8%; for `CC(C)[C@H]1CN(C2Cc3ccccc3C2)C[C@@H]1NS(=O)(=O)N(C)C`: 55%; for `Cc1cc(C)n(CC(=O)N2CCC(c3ccn4nccc4n3)CC2)n1`: 19.5%. With `O=C1CC(c2ccccc2)C2(CCN(C(=O)c3ccncc3F)CC2)N1` (stereo not drawn) the figure was 32.2%; with `O=C(NCCSCc1ccco1)c1ccc(N2CCOCC2)cc1`, 17.7%; with `CN(C)C(=O)c1cn2cc(-c3cccc(Cl)c3)n(CC3CC3)c(=O)c2n1`, 17.8%. `COc1ccc(CN2CC[C@@]3(C2)[C@H](O)CN(C)S3(=O)=O)cc1F`: the INHIBITION is listed as 20.7%.

Turning to `COc1ccc(C2CC(=O)Oc3cc(C)[nH]c(=O)c32)cc1O` (stereo not drawn), the INHIBITION is 15.4%. With `O=c1c2ccccc2nnn1CN(CC1CCOC1)C1CC1` (stereo not drawn) the figure was -5.92%. With `CCc1cc(N2CCC(NC3CN4CCC3CC4)CC2)nc(N(C)C)n1` (stereo not drawn) the figure was 62.4%; with `CCN(CC1CCOC1)C(=O)c1cc(Cl)c2c(c1)OCO2` (stereo not drawn), 56.6%; with `CN(Cc1csc(-c2cccs2)n1)Cc1ncccc1C(=O)O`, 5.91%. The same measure for `CCN(Cc1ccccc1)C(=O)CN1CCOC(Cn2cncn2)C1` (stereo not drawn): -122%; for `CCc1cccc(NC(=O)CCC(=O)N(C)Cc2nc(C)c[nH]2)c1`: 12.8%.

As to `COCCCNC(=O)Nc1ccc(F)c(C(N)=O)c1`, the INHIBITION turned out to be -23.9%.
